The values below come from PubChem BioAssay (Tox21).

Records with an inconclusive call do not appear. Values without a mark were called inactive. The source made the active and inactive calls. Calls come from the whole dose curve; as a rule, active = well fitted cell-killing curve with a large enough effect in the repeat runs; inconclusive = weak or mixed curves; inactive = no such curve, though single readings can be large or run the other way.
% is set by controls: 0 for no effect and ±100 for the full control effect.

A short description of the assay: qHTS assay to identify small molecule antagonists of the androgen receptor (AR) signaling pathway - cell viability counter screen (AID 743033; note: nearly all actives have a fitted effect of over 45% in size). The conditions noted are these: AR-bla HEK293 viability, CellTiter-Glo luminescence, 16 h; series mostly up to 58.5 µM; activity change, negative = cytotoxicity: at the top concentration. From the text:
National Center for Advancing Translational Sciences [NCATS]
NIH Chemical Genomics Center [NCGC]
U.S. Environmental Protection Agency [EPA]
National Institutes of Environmental Health Sciences [NIEHS]
National Toxicology Program [NTP]
U.S. Food and Drug Administration [FDA]
Androgen receptor (AR), a nuclear hormone receptor, plays a critical role in AR-dependent prostate cancer and other androgen related diseases. Endocrine disrupting chemicals (EDCs) and their interactions with steroid hormone receptors like AR may cause disruption of normal endocrine function as well as interfere with metabolic homeostasis, reproduction, developmental and behavioral functions. To identify the compounds that inhibit AR signaling, GeneBLAzer AR-UAS-bla-GripTite cell line (Invitrogen, Carlsbad, CA, USA) containing a beta-lactamase reporter gene under control of an Upstream Activator Sequence (UAS) stably integrated into HEK293 cells was used to screen the Tox21 10K compound library. The cytotoxicity of the Tox21 compound library against the AR-bla cell line was tested in parallel by measuring the cell viability using CellTiter-Glo assay in the same wells.
Tox21 Assay Protocol Summary:
AR-bla cells were dispensed at 2,000 cells/5 uL of assay medium per well into black wall/clear-bottom 1536-well plates using a Multidrop Combi (ThermoFisher Scientific, Waltham, MA) dispenser. After the assay plates were incubated at a 37C and 5% CO2 for 4 hr, 23 nL of compounds dissolved in DMSO, positive controls or DMSO only was transferred to the assay plate by a Pintool station (Kalypsys, San Diego, CA), followed by addition of 1 uL of agonist (R1881) in culture medium using a Bioraptr Flying Reagent Dispenser (FRD) workstation (Beckman Coulter, Indianapolis, IN, USA). The plates were incubated at a 37C and 5% CO2 for 16 h. After 1 uL of LiveBLAzerTM B/G FRET substrate was added using a Bioraptr FRD, the plates were incubated at room temperature for 2 h and fluorescence intensity was measured by an Envision plate reader (PerkinElmer, Shelton, CT). For cell viability readout that measures cytotoxicity, 4 ul/well of CellTiter-Glo reagent was added into the assay plates using a Bioraptr FRD. After 30 min incubation at room temperature, the luminescence intensity in the plates was measured using a ViewLux (PerkinElmer) plate reader.
`CC(C)c1ccccc1O`: the “activity change, negative = cytotoxicity” value was 4.69%. As for `Cc1ccccc1C`, the “activity change, negative = cytotoxicity” value is 5.73% [at 78.9 µM]. Take `CCOC(=O)C(C)(C)C`: the “activity change, negative = cytotoxicity” value is 0.446% [at 78.9 µM]. On to `CCCCCCCCC(=O)OCC`, for which the “activity change, negative = cytotoxicity” value is 0.122%.

Take `CNC(=O)NC`: the “activity change, negative = cytotoxicity” value was -25.8% [at 78.9 µM]. Take `CCCCCCCCCCCCC1CO1` (stereo not given): the “activity change, negative = cytotoxicity” value was 2.55%. Regarding `CC1CCC(C(C)(C)S)C(=O)C1` (stereo not given), the “activity change, negative = cytotoxicity” value was 2.97%.

For `CCCOC(=O)CCCCC(=O)OCCC`, the “activity change, negative = cytotoxicity” value was 1.3%. For the compound `Cc1cccc(Nc2ccncc2S(=O)(=O)NC(=O)NC(C)C)c1`, the “activity change, negative = cytotoxicity” value was -2.75% [at 27 µM]. Consider `CC(=O)OCC(=O)[C@@]1(O)[C@H](OC(C)=O)C[C@H]2[C@@H]3CCC4=CC(=O)C=C[C@]4(C)[C@@]3(F)[C@@H](O)C[C@@]21C`, for which the “activity change, negative = cytotoxicity” value was 0.38%. Turning to `Cc1nc2ccccc2c(=O)o1`, the “activity change, negative = cytotoxicity” value is -7.59% [at 78.9 µM].

With `CCOC(=O)CC#N`, the “activity change, negative = cytotoxicity” value is 6.45%. The same measure, in the same setting: the result for `O=C(O)c1c(Cl)ccc(Cl)c1Cl` reads 2.2%.

In the case of `O=C(c1ccc2c(c1)C(=O)OC2=O)c1ccc2c(c1)C(=O)OC2=O`, the “activity change, negative = cytotoxicity” value is 4.72%. Turning to `CC(=O)OC(C)(C)Cc1ccccc1`, the “activity change, negative = cytotoxicity” value was 6.26%. Same read-out and setting: under `CCS(=O)(=O)CCn1c([N+](=O)[O-])cnc1C` stands -15.4% [at 27 µM]; under `CCC(C)(C)C1CCC(=O)CC1`, -1.02%. Turning to `CCN(CCO)c1cccc(C)c1`, the “activity change, negative = cytotoxicity” value was 1.29%. As to `O=c1[nH]c(=O)c2ccccc2o1`, the “activity change, negative = cytotoxicity” value is 7.06%. Take `CO[Si](CCCS)(OC)OC`: the “activity change, negative = cytotoxicity” value was 1.3%. As to `CC(C)CCCC(C)CC=O` (stereo not given), the “activity change, negative = cytotoxicity” value is -0.106%. Turning to `CC(=O)Nc1ccc(C)cc1`, the “activity change, negative = cytotoxicity” value was 1.88%. Take `CCC(C)N` (stereo not given): the “activity change, negative = cytotoxicity” value was 0.56%. On to `Cc1c(C(C)C)c(=O)n(-c2ccccc2)n1C`, for which the “activity change, negative = cytotoxicity” value was 1.66%. The same measure, in the same setting: the result for `CC1(N)CCC(C(C)(C)N)CC1` (stereo not given) reads 5.23%; that for `COC(OC)C(C)c1ccccc1` (stereo not given), 3.4%; that for `C=CCOCC(O)CCl` (stereo not given), 1.7%. The same measure, in the same setting: under `CCCCC(C)C(=O)O` (stereo not given) stands 7.11%; under `CC(C)C(=O)c1ccccc1`, 1.67%. As for `O=C(COCCOCCOCC(=O)Nc1c(I)cc(I)c(C(=O)O)c1I)Nc1c(I)cc(I)c(C(=O)O)c1I`, the “activity change, negative = cytotoxicity” value was -6.33%. Turning to `CC(=O)Nc1ncc([N+](=O)[O-])s1`, the “activity change, negative = cytotoxicity” value was -10.8%. On to `CCNC(=O)NCCCOc1cccc(CN2CCCCC2)c1`, for which the “activity change, negative = cytotoxicity” value is -0.754%.

Turning to `C=CCOCC(CO)(COCC=C)COCC=C`, the “activity change, negative = cytotoxicity” value was 2.85%. As for `N#CCCOCCOCCC#N`, the “activity change, negative = cytotoxicity” value was 6.49%. Turning to `CCC(=O)c1ccc(O)cc1`, the “activity change, negative = cytotoxicity” value is 0.494%. As to `CN=C(NC#N)NCCSCc1csc(N=C(N)N)n1`, the “activity change, negative = cytotoxicity” value is 2.25%. Turning to `COC(=O)CCC(=O)O`, the “activity change, negative = cytotoxicity” value is 0.719%. As for `CC(C)(c1ccc(Oc2ccc3c(c2)C(=O)OC3=O)cc1)c1ccc(Oc2ccc3c(c2)C(=O)OC3=O)cc1`, the “activity change, negative = cytotoxicity” value is -0.8%.

For `Cc1nc([N+](=O)[O-])cn1-c1ccc([N+](=O)[O-])cc1`, the “activity change, negative = cytotoxicity” value was -19.3%.

`O=c1[nH]c(=O)c2[nH]c(=O)[nH]c2[nH]1`: the outcome was inactive.
